In the library only some 3.8% were active in any assay of this set; here they are far more common.
TGFb SMAD3 inh – blocks TGF-b signaling; HepG2 CAGA-GFP TGF-b/SMAD3 reporter, GFP fluorescence, 18 h; TGF-beta stimulated, 500 pg/mL final; Potency, µM (titrated, usually from 46.1 µM), without a hit: at the top dose activity, negative = inhibition, usual class: inhibitors; actives 1.2% (n = 410,000); AID 588855; also: % is scaled to controls: 0 for no effect and ±100 for the full control effect; nearly all actives have a fitted effect of over 65% in size
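HEPG2 CAGA-GFP, 1000 cells/well; 2 h settle, 37 C; cpd via pin tool; TGF-b 500 pg/mL final; 18 h, 37 C; GFP imaging ex488/em500-530; %Activity normalised to -TGF-b and +DMSO controls; CRC fit, curve class.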
HepG2 tox – counter-screen for TGF-b inhibitors: cytotoxicity in HepG2 cells. Potency, µM (series often up to 46.1 µM), without a hit: top-dose activity change, negative = cytotoxicity, most hits filed as cytotoxic. HepG2 CAGA-GFP viability, ATP luminescence, 18 h. AID 588856. actives 0.76% (n = 410,000)
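CellTiter-Glo luminescence gave cytotoxicity after 18 hours at 37 degrees C. The cells were HepG2 CAGA-GFP in 1% FBS DMEM, stimulated with 500 pg/mL TGF-beta after compound addition. %Activity was normalised to no-cell wells (complete cell-killing) and DMSO (no toxicity), and curves were fitted and classified.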
ATXN2 expr inh – ATXN2 expression inhibition. HEK-293 ATXN2-luciferase reporter, luminescence, 24 h. Potency, µM (highest dose often 57 µM), for inactives: top-dose activity change, negative = inhibition, actives largely listed as inhibitors. actives 0.72% (n = 360,000); also: % is scaled to controls: 0 for no effect and ±100 for the full control effect; nearly all actives have a fitted effect of over 55% in size
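qHTS (up to 57 uM final) was run with 24 h compound exposure of reporter cells at 37 °C. Each well was multiplexed: SteadyGlo luminescence measured ATXN2-luciferase expression after a fluorogenic Gly-Phe-AFC viability readout (25 uM final).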
HT1080 IDH1KD tx – toxicity to HT-1080 IDH1 knockdown cells (counter line). HT-1080 IDH1 knockdown viability, ATP luminescence, 48 h. Potency, µM (highest dose often 46.1 µM), without a hit: top-dose activity, negative = toxicity, usual class: cytotoxic. actives 2% (n = 360,000). AID 686971;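 also: 0% = DMSO wells and -100% = cell-free medium wells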
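% activity derives from luminescence (CellTiter-Glo), normalised to DMSO and no-cell wells. HT-1080-IDH1KD cells, 750/well, had 48 h compound exposure at 37 °C.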
HT1080NT lethal – kills 2HG-producing HT-1080-NT fibrosarcoma cells | HT-1080-NT fibrosarcoma viability, CellTiter-Glo ATP luminescence, 48 h | Potency, µM (titrated, usually from 46.1 µM), inactives show at the top dose activity, negative = less viability, hits mostly cytotoxic | actives 1.6% (n = 360,000) | AID 686970;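 also: NT is the 2HG producing partner of a matched IDH1 knockdown line; 0% = DMSO-treated cells and -100% = media-only wells without cells; nearly all actives have a fitted effect of over 55% in size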
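Viability of the 2HG-overproducing fibrosarcoma line after 48 hours of compound exposure at 37 degrees C was determined by luminescence with CellTiter-Glo, and concentration-effect curves were then fitted and categorized.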
S2 tox – cell viability loss in ATXN counter-screen. actives 0.49% (n = 400,000). Potency, µM (top dose mostly 56.7 µM), most hits filed as cytotoxic. S2 cells (HEK-293 line with an ATXN2-luciferase reporter) viability, CellTiter-Fluor protease fluorescence, 24 h; also: nearly all actives have a fitted effect of over 40% in size
Active calls of the source: *; i = inactive; ? = inconclusive; nt = no result given; [ ] = another dose, or the depositor's remark. Calls follow the shape of the dose curve; as a rule, active = well fitted curve in the direction sought with a large enough effect; inconclusive = small, poorly fitted or top-dose-only effect, or another doubt; inactive = no such curve, though single readings can be large; an effect the other way counts as inactive or inconclusive. Potency is read from the fitted curve at half-maximal effect.

SMILES | TGFb SMAD3 inh | HepG2 tox | ATXN2 expr inh | HT1080 IDH1KD tx | HT1080NT lethal | S2 tox
COc1cccc(-c2cccc(NC(=O)C3CCN(Cc4nccs4)CC3)c2)c1 | -11% | 4% | -2% | 6% | 3% | i
O=C(CCCCCCC(=O)Nc1ccc([C@H]2O[C@@H](CSc3nc(-c4ccccc4)c(-c4ccccc4)o3)C[C@@H](c3ccc(CO)cc3)O2)cc1)NO | nt | nt | 66% | nt | nt | nt
CCC1(O)CC2CN(CCc3c([nH]c4ccccc34)C(C(=O)OC)(c3cc4c(cc3OC)N(C=O)C3C(O)(C(=O)OC)C(OC(C)=O)C5(CC)C=CCN6CCC43C65)C2)C1 (stereo not drawn) | ? | -4% | -4% | ? | 0.0058µM* | ?
Cc1cccc(NNC(=O)C2CCC2)c1 | 9% | -3% | nt | 7.3µM* | 7.3µM* | i
COc1ccc(/C=C/c2nc3ccccc3n2C)cc1 | -4% | -13% | ? | 4.6µM* | 5.2µM* | i
O=C(NCCO)c1ccc(-c2nnc(Nc3ccc(OC(F)(F)Cl)cc3)c3ccccc23)cc1 | 11µM* | -78% | ? | nt | nt | i
CCOc1cc(C2c3c(-c4cc(C)ccc4O)n[nH]c3C(=O)N2CCCOC(C)C)ccc1O (stereo not drawn) | 13µM* | -13% | nt | nt | nt | nt
COc1ccc(-n2c(NCCN(C)C)nc3sc4c(c3c2=O)CCCCC4)cc1 | 4% | -39% | ? | -21% | -27% | ?
Cc1onc(C(=O)N2CCC(Cc3ccccc3)CC2)c1[N+](=O)[O-] | ? | -2% | -13% | 10µM* | 5.8µM* | i
CC(=O)c1ccc(-c2cnc3c(NC=O)cc(-c4ccc(N5CCN(C)CC5)cc4)cn23)cc1 | ? | -32% | -12% | ? | 26µM* | ?
CCc1[nH]nc2c1C(c1ccc(Br)s1)C(C#N)=C(N)O2 (stereo not drawn) | 11µM* | -99% | 0% | ? | ? | i
CCOc1ccc(C(=O)NCCS(=O)(=O)N2CCN(c3cccc(Cl)c3)CC2)cc1 | 0% | 2% | 0% | nt | nt | i
CC(C)(C)c1ccc(-c2nc(C#N)c(NCCCn3ccnc3)o2)cc1 | ? | -104% | 11% | 23µM* | 21µM* | i
COC(=O)c1ccc(S(=O)(=O)N2CCc3ccccc32)cc1 | -5% | -2% | -4% | 9.2µM* | ? | i
COc1ccc(COc2cc(-c3cccc(OC)c3)nc3ccc(NC(=O)c4ccccc4)cc23)cc1 | -3% | -1% | -11% | 23µM* | ? | ?
COc1cccc(-c2ccnc(-n3ncc(C(=O)NCC4(N5CCCCC5)CCCC4)c3C)n2)c1 | nt | nt | nt | nt | nt | i
O=c1cc(-c2ccccc2)oc2ccc(Cl)cc12 | 4% | -2% | 2% | ? | 18% | i
COc1cc2c(NC3CCN(C)CC3)nc(N3CCCN(C)CC3)nc2cc1OCC1CCNCC1 | -16% | 0% | nt | nt | nt | nt
CCN(CC)CCN(C(=O)c1ccco1)c1nc2ccc(Cl)cc2s1 | ? | -59% | -18% | nt | nt | i
O=C(Nc1cc(Cl)cc(Cl)c1)c1ccc(Cn2c(=O)[nH]c3ccsc3c2=O)cc1 | ? | -37% | -24% | 4% | 15% | 19µM*
Brc1ccc2c(ccc[n+]2CCc2ccccc2)c1 | -5% | -10% | nt | nt | nt | nt
CCOC(=O)N1CCN(S(=O)(=O)c2ccc(C(=O)Nc3sc4c(c3C(=O)OC)CCN(C)C4)cc2)CC1 | 0% | -54% | ? | ? | 18µM* | ?
Cc1cccc2c(=O)cc(CSc3ccccc3NC(=O)c3cccc(Br)c3)[nH]c12 | -18% | -6% | -7% | nt | nt | 18µM*
CCOC(=O)N/N=C/c1c(C)nn(-c2cccc(C(F)(F)F)c2)c1Cl | -31% | -41% | -18% | 2.3µM* | 3.3µM* | i
NC(=O)C1=CC2C3C=CC2(O)C(=O)OC3O1 (stereo not drawn) | 11µM* | 13µM* | 21µM* | 21µM* | ? | nt
SMILES | TGFb SMAD3 inh | HepG2 tox | ATXN2 expr inh | HT1080 IDH1KD tx | HT1080NT lethal | S2 tox
O=C(Nc1nccs1)[C@@H]1CC=C[C@@H]2CCN(C3CCCCC3)C(=O)[C@@H]21 | ? | 1% | nt | nt | nt | nt
COc1cccc(C(=O)Nc2sc3c(c2C#N)CCN(C(C)=O)C3)c1 | ? | -13% | nt | 2.9µM* | 2.6µM* | ?
CCCC(=O)OCCNc1cc(Sc2nccn2C)c2nonc2c1[N+](=O)[O-] | 16µM* | -98% | 20µM* | 15µM* | ? | nt
O=C(CCCN1C(=O)/C(=C\c2ccccc2)SC1=S)Nc1ccc(O)cc1 | ? | -7% | 18%[11.3 µM] | 15µM* | 23µM* | i
O=C(/C=C/c1cccc(O)c1)c1cccnc1 | ? | -75% | -33% | ? | ? | ?
CN(Cc1cccc(F)c1)C(=O)c1ccc(NS(=O)(=O)c2ccc3[nH]c(=O)[nH]c3c2)cc1 | -16% | 0.28µM* | -15% | -2% | -4% | i
COc1ccc(C(C)=O)cc1CC1(C)C(=O)Nc2ccc(-c3cccc(C(F)(F)F)c3)cc21 (stereo not drawn) | 16µM* | -106% | ? | ? | ? | i
CN(C)c1ccc(/C=C2/CCc3ccccc32)cc1 | 16µM* | -51% | nt | nt | nt | nt
COc1ccc(CCNC(=O)Cc2c(C)c3c(cc(C)c4c(C)coc43)oc2=O)cc1OC | -4% | 1% | nt | nt | nt | nt
CCN1CCc2c(sc(NC(=O)c3ccc(S(=O)(=O)N(C)CC4CCCO4)cc3)c2C(N)=O)C1 (stereo not drawn) | 3% | 0% | -16% | -10% | -3% | i
CCN(CC)CCCNC(=O)c1nn(C)c2c1CSc1ccccc1-2 | 0% | -20% | nt | nt | nt | nt
O=S(=O)(c1ccc2ccccc2c1)N1CCN(c2nc(-c3ccccc3)nc3ccccc23)CC1 | -4% | 24% | nt | nt | nt | nt
COc1ccc(S(=O)(=O)NCc2ccccn2)cc1NC(=O)c1ccc(C)cc1 | -19% | 1% | -12% | 13µM* | 5.8µM* | i
COc1cc2sc(-c3ccccc3OC)c(-c3ccc(OCCN4CCCCC4)cc3)c2cc1OC | ? | 16µM* | ? | ? | ? | 25µM*
Cc1ccc2[nH]c(C(=O)N3CCc4c(cnc(C)c4CNC(=O)c4ccccc4F)C3)cc2c1 | nt | nt | nt | nt | nt | i

Bioassay records: PubChem, National Center for Advancing Translational Sciences (NCATS)
